Measured values reported in PubChem BioAssay AID743287 (Broad Institute, 2014).
In all, about 370,000 compounds went through this assay and about 2,300 (0.62%) were called active.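 The calls were made as follows: active = lowest replicate activation of at least 40%, so every replicate reaches that level; inactive = the rest.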 What follows is part of a selection rich in actives, with near analogues and random picks from the rest.

assay: GLuc luminescence reporter in INS-1E cells, primary screen for activators of glucose-dependent secretion of insulin (AID 743287); details: INS-1E GLuc reporter insulin secretion, 2-3 h, at 16.6 µM, stronger effect = higher value;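 also: 0% = median of neutral control wells and 100% = median of IBMX positive control wells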

| Compound | activation |
| --- | --- |
| C[C@@H]1CN([C@@H](C)CO)C(=O)CCCn2cc(nn2)CO[C@@H]1CN(C)C(=O)C1CCCCC1 | 5.75% (inactive) |
| Cc1ccc(-c2cc(=O)[nH]c(NCc3ccccc3)n2)cc1 | 0.61% (inactive) |
| COc1ccc(-c2ccccc2[C@H]2[C@@H](C#N)N(C(=O)C3CCC3)[C@@H]2CO)cc1 | -4.21% (inactive) |
| C[C@H](CO)N1C[C@H](C)[C@@H](CN(C)C(=O)Nc2ccnc(N3CCOCC3)c2)OCc2ccccc2-c2c(n(C)c3ccccc23)C1=O | -17.9% (inactive) |
| COc1cccc(-c2cnc3c(NC(C)=O)cc(-c4cccc(NC(C)=O)c4)cn23)c1 | -1.53% (inactive) |
| C=CCSc1nc2c(c(=O)[nH]1)C(C(C)C)C(C#N)=C(N)O2 (stereo not given) | 71.8% (active) |
| COc1cccc(C(=O)OCc2cc(=O)oc3c(C)c(C)ccc23)c1OC | 8.16% (inactive) |
| CCC1OC(C2CC2)CC2=C1C(=O)OC(C)(C)O2 (stereo not given) | 44.5% (active) |
| C[C@@H]1CN([C@H](C)CO)C(=O)c2cc(NC(=O)NC3CCCCC3)ccc2O[C@@H]1CN(C)S(C)(=O)=O | -8.57% (inactive) |
| CO[C@H]1CN(C)C(=O)c2cc(NS(C)(=O)=O)ccc2OC[C@@H](C)N(C(=O)NC(C)C)C[C@@H]1C | 8.6% (inactive) |
| C[C@H](CO)N1C[C@H](C)[C@@H](CN(C)C(=O)Cc2ccncc2)Oc2ncc(C#CCN(C)C)cc2C1=O | 36.3% (inactive) |
| CCC(=O)N1CCC2(CC1)CN(Cc1cccc(OC)c1)[C@@H](CO)c1[nH]c3cc(OC)ccc3c12 | 5.34% (inactive) |
| C=CCSc1nc(N)cc(=O)[nH]1 | 18% (inactive) |
| COCCNc1nc(N)c([N+](=O)[O-])c(N2CCCCCC2)n1 | 52.3% (active) |
| O=C(C[C@@H]1CC[C@H](NC(=O)C2CC2)[C@@H](CO)O1)NCc1ccncc1 | -4.07% (inactive) |
| CC1(C)OC(=O)C2=C(C[C@@H](C3CC3)O[C@H]2CCc2cccc(Cl)c2)O1 | -7.22% (inactive) |
| CCOc1ccc(CCNC(=O)COC(=O)C2CCN(S(=O)(=O)c3ccccc3)CC2)cc1OCC | 22% (inactive) |
| COC(=O)C1=C(C)N(Cc2ccc(F)cc2)C(=S)NC1c1cccc(Cl)c1 (stereo not given) | -20.6% (inactive) |
| CCOc1cc(C(=O)OCC(=O)Nc2cccc(C)c2)ccc1OCC(=O)N1CCOCC1 | 7.48% (inactive) |
| COc1ccc(S(=O)(=O)N(C)C[C@H]2Oc3c(NS(=O)(=O)c4cccs4)cccc3C(=O)N([C@H](C)CO)C[C@@H]2C)cc1 | -10.4% (inactive) |
